The nature of assay [1]: Quantitative High-Throughput drug screen in 47 multiple myeloma cell lines against the NCATS MIPE library collection: KMS12BM_JCRB cell viability assay (AID 1918971). Further: nearly all actives have a fitted effect of over 35% in size. Further: potency means the concentration at half of the fitted maximal effect. In short, it runs like this:
(§1)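 Viability readout: CellTiter-Glo luminescence following 5 min room-temperature incubation with reagent. Prior exposure: 48 h, 37C, humidified 5% CO2, 500 cells per well.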

A short description of assay [2]: Quantitative High-Throughput drug screen in 47 multiple myeloma cell lines against the NCATS MIPE library collection: KMS20_JCRB cell viability assay (AID 1918973). Further: nearly all actives have a fitted effect of over 45% in size. Further: potency means the concentration at half of the fitted maximal effect. Put shortly:
(§2)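 CellTiter-Glo ATP luminescence gave viability after 48 h compound treatment at 37C of 500 multiple myeloma cells per well. Normalisation used DMSO-only wells as 100% and media-only wells as 0% viability; primary qHTS of approved and investigational drugs.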

A short description of assay [3]: Quantitative High-Throughput drug screen in 47 multiple myeloma cell lines against the NCATS MIPE library collection: KMS26_JCRB cell viability assay (AID 1918975). Further: nearly all actives have a fitted effect of over 45% in size. Further: potency means the concentration at half of the fitted maximal effect. Put shortly:
as §1

Assay [4] is described as follows: Quantitative High-Throughput drug screen in 47 multiple myeloma cell lines against the NCATS MIPE library collection: MMM1_PLB cell viability assay (AID 1918976). Further: potency means the concentration at half of the fitted maximal effect; nearly all actives have a fitted effect of over 35% in size. Put shortly:
(§3)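 MIPE 4.0 approved/investigational drugs; 500 cells/well; 48 h 37 °C humidified 5% CO2; CTG luminescence readout; DMSO = 100%, media = 0% viability.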

Assay [5] in a line: Quantitative High-Throughput drug screen in 47 multiple myeloma cell lines against the NCATS MIPE library collection: MM1S_ATCC cell viability assay (AID 1918980). Further: nearly all actives have a fitted effect of over 45% in size. Further: potency means the concentration at half of the fitted maximal effect. Put shortly:
as §3

Assay [6] can be described thus: Quantitative High-Throughput drug screen in 47 multiple myeloma cell lines against the NCATS MIPE library collection: MM1R_ATCC cell viability assay (AID 1918981). Further: nearly all actives have a fitted effect of over 35% in size. Further: potency means the concentration at half of the fitted maximal effect. Put shortly: as §3
Assay [7] in a line: Quantitative High-Throughput drug screen in 47 multiple myeloma cell lines against the NCATS MIPE library collection: KMS28PE_JCRB cell viability assay (AID 1918983). Further: nearly all actives have a fitted effect of over 35% in size. Further: potency means the concentration at half of the fitted maximal effect. In short, it runs like this:
as §3

Assay [8] can be described thus: Quantitative High-Throughput drug screen in 47 multiple myeloma cell lines against the NCATS MIPE library collection: OCIMY5_PLB cell viability assay (AID 1918988). Further: nearly all actives have a fitted effect of over 65% in size. Further: potency means the concentration at half of the fitted maximal effect. In short, it runs like this: as §3
Assay [9] can be described thus: Quantitative High-Throughput drug screen in 47 multiple myeloma cell lines against the NCATS MIPE library collection: OPM1_PLB cell viability assay (AID 1918989). Further: nearly all actives have a fitted effect of over 40% in size. Further: potency means the concentration at half of the fitted maximal effect. Put shortly:
as §3

The nature of assay [10]: Quantitative High-Throughput drug screen in 47 multiple myeloma cell lines against the NCATS MIPE library collection: U266_ATCC cell viability assay (AID 1919864). Further: nearly all actives have a fitted effect of over 35% in size. Further: potency means the concentration at half of the fitted maximal effect. In short, it runs like this: as §3
Assay [11] is described as follows: Quantitative High-Throughput drug screen in 47 multiple myeloma cell lines against the NCATS MIPE library collection: KMS21BM_JCRB cell viability assay (AID 1918974). Further: potency means the concentration at half of the fitted maximal effect. As to conditions: ATP luminescence, 48 h; viability: at 45.8 µM (top of the series) unless noted. Put shortly:
as §2

A short description of assay [12]: Quantitative High-Throughput drug screen in 47 multiple myeloma cell lines against the NCATS MIPE library collection: NCIH929_DSMZ cell viability assay (AID 1918978). Further: nearly all actives have a fitted effect of over 35% in size. Further: potency means the concentration at half of the fitted maximal effect. Put shortly:
as §3

The nature of assay [13]: Quantitative High-Throughput drug screen in 47 multiple myeloma cell lines against the NCATS MIPE library collection: L363_DSMZ cell viability assay (AID 1918984). Further: nearly all actives have a fitted effect of over 40% in size. Further: potency means the concentration at half of the fitted maximal effect. In short, it runs like this:
as §3

Assay [14] in a line: Quantitative High-Throughput drug screen in 47 multiple myeloma cell lines against the NCATS MIPE library collection: OCIMY7_PLB cell viability assay (AID 1918987). Further: potency means the concentration at half of the fitted maximal effect; nearly all actives have a fitted effect of over 65% in size. As to conditions: OCI-MY7 myeloma viability, CellTiter-Glo ATP, 48 h; viability (% of DMSO): at 45.8 µM (top of the series). In short, it runs like this: as §3
A short description of assay [15]: Quantitative High-Throughput drug screen in 47 multiple myeloma cell lines against the NCATS MIPE library collection: SKMM1_PLB cell viability assay (AID 1919863). Further: nearly all actives have a fitted effect of over 35% in size. Further: potency means the concentration at half of the fitted maximal effect. To be noted: SKMM1 myeloma viability, CellTiter-Glo ATP, 48 h; viability: hits give low values. In short, it runs like this: as §3
Assay [16] is described as follows: Quantitative High-Throughput drug screen in 47 multiple myeloma cell lines against the NCATS MIPE library collection: KMS12PE_JCRB cell viability assay (AID 1918972). Further: nearly all actives have a fitted effect of over 30% in size. In short, it runs like this: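 Approved and investigational drugs from MIPE 4.0 were added by pin tool to 500 cells per well. After 48 hours at 37C, ATP-based CellTiter-Glo luminescence indicated remaining viability.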

Assay [17] in a line: Quantitative High-Throughput drug screen in 47 multiple myeloma cell lines against the NCATS MIPE library collection: MOLP8_DSMZ cell viability assay (AID 1918977). Further: nearly all actives have a fitted effect of over 45% in size. Further: potency means the concentration at half of the fitted maximal effect. In short, it runs like this:
as §3

Assay [18] can be described thus: Quantitative High-Throughput drug screen in 47 multiple myeloma cell lines against the NCATS MIPE library collection: OCIMY1_PLB cell viability assay (AID 1918979). Further: nearly all actives have a fitted effect of over 35% in size. Further: potency means the concentration at half of the fitted maximal effect. In short, it runs like this: as §3
Assay [19] is described as follows: Quantitative High-Throughput drug screen in 47 multiple myeloma cell lines against the NCATS MIPE library collection: KMS34_JCRB cell viability assay (AID 1918985). Further: nearly all actives have a fitted effect of over 40% in size. Further: potency means the concentration at half of the fitted maximal effect. Put shortly:
as §3

A short description of assay [20]: Quantitative High-Throughput drug screen in 47 multiple myeloma cell lines against the NCATS MIPE library collection: LP1_DSMZ cell viability assay (AID 1918982). Further: nearly all actives have a fitted effect of over 35% in size. Further: potency means the concentration at half of the fitted maximal effect. In short, it runs like this:
as §3

Results filed as inconclusive are left out. A number with no mark means an inactive call. Active and inactive are the calls of the source. The call rests on the fitted dose curve; in most records, active means well fitted curve in the direction sought with a large enough effect; inconclusive means small, poorly fitted or top-dose-only effect, or another doubt; inactive means no such curve, though single readings can be large; an effect the other way counts as inactive or inconclusive.

`CC(C)n1cnc2c(NCCCCCCNC(=O)OC(C)(C)C)nc(NCCO)nc21`: the Potency was 18.7 µM (active) in assay [1]; 1.05 µM (active) in assay [2]; 23.5 µM (active) in [3]; 18.7 µM (active) in [4]; 20.9 µM (active) in [5]; 20.9 µM (active) in assay [6]. In addition, the Potency was 18.7 µM (active) in assay [7], 29.6 µM (active) in [8], 20.9 µM (active) in [9] and 9.35 µM (active) in assay [10].
For `O=C(NCc1ccncc1)C12C[C@H]3C[C@@H](C1)CC(c1ccc(Cl)cc1)(C3)C2`, the Potency in assay [1] was 20.9 µM (active); in assay [11], 13.2 µM (active); in assay [4] it was 14.8 µM (active); in assay [5], 13.2 µM (active); in assay [6], 18.7 µM (active); in [7], 23.5 µM (active). The Potency in assay [13] was 5.26 µM (active); in [14] it was 18.7 µM (active); in [8] it was 18.7 µM (active); in [9], 18.7 µM (active); in [15], 23.5 µM (active); in [10], 16.6 µM (active). Also, the Potency entry in [12] was “inactive”.
On to `CC(C)C(C)C=CC(C)C1CCC2C3=CC=C4CC(O)CCC4(C)C3CCC21C` (centres undefined), for which the Potency result in assay [1], in assay [16], in [17], in [18], in [13] and in assay [19] was “inactive” throughout. In addition, the Potency result in assay [9] is “inactive”. In addition, the values for the Potency in assay [7] and in [8] were 16.6 µM (active) and 23.5 µM (active), respectively. The viability in [15] is 135%.
As for `O=C(O)C=Cc1ccc(O)c(O)c1`, the Potency in assay [1] was 20.9 µM (active); in [11] it was 13.2 µM (active); in assay [4] it was 7.43 µM (active); in assay [17] it was 20.9 µM (active); in assay [18], 10.5 µM (active); in [5], 9.35 µM (active). Also, the Potency in assay [6] was 23.5 µM (active); in [7] it was 2.96 µM (active); in assay [13], 16.6 µM (active); in [8], 18.7 µM (active); in [9] it was 16.6 µM (active); in assay [15] it was 29.6 µM (active). Besides, in assay [10], the Potency is 14.8 µM (active).
In the case of `CCS(=O)(=O)N1CC(CC#N)(n2cc(-c3ncnc4[nH]ccc34)cn2)C1`, the Potency in assay [1] was 18.7 µM (active); in assay [3] it was 16.6 µM (active); in [5] it was 20.9 µM (active); in assay [19], 6.62 µM (active); in assay [14], 8.33 µM (active); in [8], 7.43 µM (active). The Potency in assay [9] was 20.9 µM (active); in assay [10], 23.5 µM (active). Besides, the Potency entry in [2], in assay [18] and in assay [13] was “inactive” in each case.
With `CC(C)n1nc(-c2ccc3oc(N)nc3c2)c2c(N)ncnc21`, the Potency is 0.0526 µM (active) in assay [1]; 0.0418 µM (active) in assay [2]; 0.132 µM (active) in assay [3]; 0.0026 µM (active) in assay [4]; 0.0105 µM (active) in assay [5]; 0.0023 µM (active) in assay [7]. In addition, the Potency in assay [14] was 2.64 µM (active); in [8] it was 4.69 µM (active); in [9], 0.001 µM (active); in [15], 0.0074 µM (active).
As to `CC(C)(C)OC(=O)N[C@H]1CCCCCC=C[C@@H]2C[C@@]2(C(=O)NS(=O)(=O)C2CC2)NC(=O)[C@@H]2C[C@@H](OC(=O)N3Cc4cccc(F)c4C3)CN2C1=O`, the Potency result in assay [1], in [2], in assay [3], in assay [17], in assay [12] and in assay [18] was “inactive” in each case. Besides, the Potency result in assay [5], in assay [6], in [7], in assay [13], in assay [19] and in assay [9] was “inactive” in each case. In assay [10], the Potency result was “inactive”. Moreover, the viability in assay [15] was 123%.
Regarding `CN(C)c1cc(NC(=O)CNC(C)(C)C)c(O)c2c1C[C@@H]1C[C@H]3[C@H](N(C)C)C(=O)C(C(N)=O)=C(O)[C@@]3(O)C(=O)C1=C2O`, the Potency entry in assay [1], in assay [3], in assay [12], in [18], in assay [5] and in assay [20] was “inactive” in each case. Moreover, the Potency entry in assay [7], in assay [8], in assay [9] and in assay [10] was “inactive” each time. The Potency in [4] was 14.8 µM (active); in assay [17], 9.35 µM (active); in assay [6], 18.7 µM (active).
With `Oc1ccc(C2=Cc3ccc(O)cc3OC2)cc1`, the Potency in [1] is 2.96 µM (active); in [2], 3.32 µM (active); in [11] it was 2.35 µM (active); in assay [3], 8.33 µM (active); in assay [4], 5.26 µM (active); in assay [17], 2.35 µM (active). For the same compound, the Potency in assay [12] is 2.09 µM (active); in [5], 3.32 µM (active); in [7] it was 18.7 µM (active); in assay [19], 0.662 µM (active); in [14], 1.32 µM (active); in assay [8], 2.96 µM (active). The Potency was 1.48 µM (active) in assay [9], 11.8 µM (active) in assay [15] and 5.9 µM (active) in assay [10].
On to `COc1cccc([C@@H](C)NCCCc2ccccc2Cl)c1`, for which the Potency result in assay [1], in assay [3], in assay [18], in [6], in assay [20] and in assay [7] was “inactive” each time. In addition, the Potency result in assay [19], in [8] and in [9] was “inactive” throughout. For the same compound, the Potency in [11] is 16.6 µM (active). In assay [15], the viability was 122%.
In the case of `CO[C@H]1C=CC=C(C)C(=O)NC2=CC(=O)C(NCCN(C)C)=C(C[C@@H](C)C[C@H](OC)[C@@H](O)[C@@H](C)C=C(C)[C@@H]1OC(N)=O)C2=O`, the Potency is 0.0469 µM (active) in [1]; 0.001 µM (active) in assay [2]; 0.0332 µM (active) in assay [3]; 1.66 µM (active) in assay [4]; 0.059 µM (active) in assay [12]; 0.132 µM (active) in assay [18]. The Potency in assay [5] was 0.105 µM (active); in assay [6], 0.0296 µM (active); in assay [20], 0.418 µM (active); in [7] it was 0.0166 µM (active); in [19] it was 0.0132 µM (active); in assay [8] it was 0.0118 µM (active). Also, the Potency in [9] is 0.0662 µM (active); in [15], 0.372 µM (active); in assay [10], 0.0662 µM (active).
Turning to `O=C1NC(=O)C(=Cc2cccc(C(F)(F)F)c2)S1`, the Potency is 20.9 µM (active) in assay [1]; 8.33 µM (active) in assay [11]; 23.5 µM (active) in [4]; 26.4 µM (active) in assay [8]; 14.8 µM (active) in [15]. Moreover, the Potency entry in assay [18], in [6], in assay [20] and in assay [19] was “inactive” in each case.
